Screens as filed in PubChem BioAssay.
This is one part of a sample in which hits are shown more often than they occur.
CBX7 inh – CBX7 chromodomain binding inhibitors, primary screen, biochemical, AlphaScreen; normalised signal (fraction of DMSO) (concentration not given with the values); Chromobox protein homolog 7 (Homo sapiens), O95931; 66,000 compounds, 1.1% hits; AlphaScreen His6-CBX7 / biotin-H3K27me3 peptide binding; hits give low values; in the data active means normalised signal below about 0.5
Target sequence (O95931 whole entry, looked up): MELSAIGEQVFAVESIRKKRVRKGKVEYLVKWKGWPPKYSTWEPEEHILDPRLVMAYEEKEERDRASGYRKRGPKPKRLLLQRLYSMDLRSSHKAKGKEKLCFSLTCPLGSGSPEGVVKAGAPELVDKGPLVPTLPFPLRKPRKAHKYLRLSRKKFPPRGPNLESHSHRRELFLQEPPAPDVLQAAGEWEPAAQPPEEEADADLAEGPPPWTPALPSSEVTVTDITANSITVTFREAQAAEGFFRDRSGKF
Large screens that a line does not name were inactive.

O=C(O)CCC(=O)Nc1ccc(-c2csc(-c3ccccc3)n2)cc1	none
COCCN(CCOC)S(=O)(=O)c1ccc(C(=O)Nc2nc(-c3ccc(OC)cc3)cs2)cc1	none
CCOC(=O)c1cnc2ccc(OC)cc2c1Nc1ccc2c(c1)OCCO2	CBX7 inh 0.47
Cc1ccn2c(Nc3ccc4c(c3)OCO4)c(-c3ccsc3)nc2c1	none
COCCn1c(SCC(=O)Nc2ccc(Br)cc2)nnc1-c1c[nH]c2ccccc12	none
Cc1ccc(OCCn2c(C3CC(=O)N(c4cccc(C)c4C)C3)nc3ccccc32)cc1 (stereo unspecified)	none
N#Cc1nc(COc2ccc(F)cc2)oc1NCCc1ccccc1	none
CCc1ccc(C2=NN(CCC(=O)NCc3cccnc3)C(=O)CC2)cc1	none
CN(Cc1ccccc1)S(=O)(=O)c1ccc(C(=O)Nc2ccccc2-c2nc3ccccc3o2)cc1	none
Cc1cccc(OCCn2c(NC(=O)c3ccccc3Cl)nc3ccccc32)c1	CBX7 inh 0.34
NS(=O)(=O)c1ccc(CCNC(=O)c2ccccc2)cc1	none
O=S(=O)(Nc1cccc2cccnc12)c1ccccc1O	CBX7 inh 0
COc1ccc(C2C(C(=O)NC3CCCCCC3)c3cc(OC)c(OC)cc3C(=O)N2C)cc1OC (stereo unspecified)	none
O=C1C2=C(Nc3ccccc3SC2c2cccs2)c2ccccc21 (stereo unspecified)	CBX7 inh 0.395
Cc1ccccc1NC(=O)c1ccc(S(=O)(=O)N2CCCCC2)cc1	none
CCCC(=O)NC(c1ccc(C)cc1)c1cc(Cl)c2cccnc2c1O (stereo unspecified)	none
COc1ccc(CCNc2oc(COc3ccc(C)cc3)nc2C#N)cc1OC	CBX7 inh 0.48
O=C(NCCCn1ccnc1)C(=O)NCCc1ccccc1	none
COc1ccc(CNC(=O)CCc2nc3sc4c(c3c(=O)[nH]2)CCCC4)cc1	none
CC(=O)Nc1nc(C)c(-c2csc(Nc3ccccc3)n2)s1	none
CC(Oc1ccccc1F)C(=O)Nc1c(C(=O)c2ccccc2)oc2ccccc12 (stereo unspecified)	none
Cc1ccccc1Nc1c(-c2c[nH]c3ccccc23)nc2ccc(Br)cn12	none
CCN(CC)CCCNC(=O)c1cc(Nc2ccc(C)c(C)c2)nc2ccccc12	none
Cc1ccc(OCCCCc2c(C)n[nH]c2C)c(C(C)(C)C)c1	CBX7 inh 0.415
CN(C)S(=O)(=O)c1ccc(C(=O)Nc2c(C(N)=O)oc3ccccc23)cc1	none
CCCCN(CCCC)S(=O)(=O)c1ccc(C(=O)Nc2nnc(C)o2)cc1	CBX7 inh 0.00474
O=C1c2ccccc2C(Nc2ccccn2)N1Cc1ccccc1 (stereo unspecified)	none
O=C(Nc1cc(C(F)(F)F)ccc1Oc1ccc(Cl)c(Cl)c1)c1cccnc1	none
CCc1ccc(NS(=O)(=O)c2ccc3[nH]cc(C(=O)NCc4ccccn4)c(=O)c3c2)cc1	none
c1ccc(Nc2c(-c3ccccc3)nc3sccn23)cc1	none
CCOC(=O)c1cnc2ccc(OC)cc2c1Nc1ccc(C)c(C)c1	none
COc1ccc(N2Cc3cccc(C(=O)Nc4ccccc4OC)c3C2=O)cc1	none
CCOC(=O)c1cnc2ccc(C)cc2c1Nc1ccc(OCC)cc1	none
COc1cccc(N2C(=O)C(CC(=O)Nc3ccc(F)cc3)N(Cc3ccc(C)cc3)C2=O)c1 (stereo unspecified)	none
CCN1CCCc2cc(CN(CCN3CCOCC3)C(=O)Nc3ccc(Cl)cc3)ccc21	none
COc1ccc(CSc2nc3ccccc3[nH]2)cc1	none
Cc1nc(N2CCC(C)CC2)c2c(C)c(C(=O)N3CC(C)CC(C)C3)sc2n1 (stereo unspecified)	none
COc1nnc(-c2ccc(C)c(S(=O)(=O)NC(C)(C)C)c2)c2ccccc12	none
CC(C)CN(CC(C)C)c1nnc(NC(=O)Nc2ccccc2C(F)(F)F)s1	none
CCn1cc(C(=O)N(C)c2ccccc2Cl)c2cc(OC)c(OC)cc2c1=O	none
CCCN1CCN(CCCNC(=O)C2CCCN(c3nn4c(=O)cc(C)nc4s3)C2)CC1 (stereo unspecified)	none
Cc1cccc(-n2c(-c3ccccc3F)nc3c(cnn3-c3ccccc3)c2=O)c1	CBX7 inh 0.486
COC(=O)c1c[nH]n2c(=O)c(Cc3cc(C)ccc3C)c(C)nc12	none
COCCN(CCOC)S(=O)(=O)c1ccc(C(=O)Nc2nnc(-c3ccccc3Cl)o2)cc1	CBX7 inh 0.265
O=C(NCC1CCCO1)c1ccc2c(c1)N(Cc1ccccc1Cl)C(=O)c1ccccc1S2 (stereo unspecified)	none
CCCCN1CCCc2cc(CN(CCCN3CCOCC3)C(=O)Nc3ccc(C)c(C)c3)ccc21	CBX7 inh 0.22
O=C(Nc1nnc(C2CC2)o1)c1ccc(S(=O)(=O)N2CCOCC2)cc1	CBX7 inh 0.44
O=S(=O)(c1ccc(Cl)cc1)c1nc(-c2ccccc2F)oc1N1CCCCCC1	none
Cc1ccc(C)c(N2CCN(C(=O)CC3Sc4ccccc4NC3=O)CC2)c1 (stereo unspecified)	CBX7 inh 0.495
CC1CCN(Cc2cc(Cl)c3cccnc3c2O)CC1	CBX7 inh 0
COc1ccc(OC)c(C2=NOC(C(=O)NC3CCCC3)C2)c1 (stereo unspecified)	none
COC(=O)c1c[nH]n2c(=O)c(Cc3ccc(F)cc3Cl)c(C)nc12	none
Cc1cc(NC(=O)Cn2ncc3c2-c2ccccc2OC3)no1	none
Cc1ccc(-c2nc3ccccc3o2)cc1NC(=O)COc1cccc(C)c1C	none
Cc1nnc(NC(=O)c2ccc(S(=O)(=O)N3CCOCC3)cc2)o1	none
CCOc1ccc(-n2c(-c3ccccc3F)nc3c(cnn3-c3ccccc3)c2=O)cc1	none
O=C(CCCN1C(=O)c2ccccc2C1=O)Nc1c2c(nc3c1CCC3)CCC2	none
CCN(CC)CCNC(=O)CCc1c(C)nc2c(-c3ccccc3)c(C)nn2c1C	none
CC1CCN(Cc2cc(Cn3ccnc3)c3cccnc3c2O)CC1	CBX7 inh 0.0061
COc1cc(C(=O)N2CCN(Cc3ccncc3)CC2)cc(OC)c1OC	none
O=C(c1ccc2c(c1)N(Cc1ccccc1F)C(=O)CS2)N1CCCC1	none
CCOC(=O)c1cnc2ccc(C)cc2c1Nc1ccc(N2CCOCC2)cc1	none
CCCCNC(=O)CN1C(=O)COc2ccc(S(=O)(=O)N(CC)CC)cc21	none
CCOC(=O)c1c(C)n(CCOc2ccc3ccccc3c2)c2ccc(O)cc12	none
Cc1cccc(C)c1N(C)S(=O)(=O)c1ccc2[nH]cc(C(=O)NCc3ccccn3)c(=O)c2c1	none
Cc1nc2ccccn2c1-c1csc(Nc2ccc(Br)cc2Br)n1	none
COc1cc2c(cc1OC)C(C(=O)Nc1ccccc1F)C(c1ccccc1F)N(C)C2=O (stereo unspecified)	none
COc1ccccc1NC(=O)Nc1nnc(N2C(C)CCCC2C)s1 (stereo unspecified)	none
CCn1c(C(=O)N2CCCC(C(=O)N3CCN(c4cccc(C)c4)C(C)C3)C2)cc2sccc21 (stereo unspecified)	none
CCOC(=O)c1cnc2ccc(OCC)cc2c1N1CCN(c2ccccc2F)CC1	CBX7 inh 0.167
COc1ccc(-c2c(C)nn3c(N4CCC(C(=O)N5CCN(C)CC5)CC4)cc(C)nc23)cc1OC	none
COc1ccc(-c2cn(-c3ccc(Cl)cc3)c(SCC(=O)Nc3cccc(C)c3)n2)cc1OC	none
Cc1ccc(C)c(OCCCCCCc2c(C)n[nH]c2C)c1	none
O=C(CCc1ccccc1)NC(c1cccs1)c1cc(Cl)c2cccnc2c1O (stereo unspecified)	CBX7 inh 0.45
CN(C)S(=O)(=O)c1ccc(C(=O)Nc2nnc(-c3ccc(F)cc3)o2)cc1	CBX7 inh 0.044
Cc1ccc(C)c(N2CC(c3nc4ccccc4n3CCOc3ccccc3)CC2=O)c1 (stereo unspecified)	none
Cc1ccc2[nH]c3c(c2c1)CCCC3NCc1ccc(Cl)cc1 (stereo unspecified)	CBX7 inh 0.49
